# Laboratory results taken from PubChem BioAssay (EPA / NIEHS).
# Records with an inconclusive call do not appear. The source made the active and inactive calls. Rule for the calls: active = hit-call score of the fitted dose curve at least 0.9, where 1 is the maximum; inconclusive = response in the unintended direction; inactive = score below 0.9.
# Experiment: ACEA_ER_80hr: ACEA Biosciences xCELLigence Real-Time Cell Analysis on Estrogen Receptor Agonism for Proliferation (AID 2282667)
# Settings: T47D proliferation, impedance (xCELLigence), 80 h
# Outline: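 T-47D cells monitored by electrical impedance (xCELLigence) with compound present throughout; 80 h timepoint, positive-direction fitting versus DMSO. Eight-point 1:4 dilutions from 100 uM final, duplicate plates.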
Compound,outcome,AC50
C=C/C(C)=C/C/C=C(\C)CCC=C(C)C,inactive,–
CC1=CC(=O)[C@H]2C[C@@H]1C2(C)C,inactive,–
O=S1(=O)CC=CC1,inactive,–
CC(=O)CCC=C(C)CCC=C(C)C,inactive,–
Nc1ccn([C@H]2CC[C@@H](CO)O2)c(=O)n1,inactive,–
CCOC(=O)COC(=O)c1ccccc1C(=O)OCC,inactive,–
NCCCOCCOCCOCCCN,–,10.2 µM (active)
N#CCCNCCC#N,–,0.274 µM (active)
CCCCN(CCO)CCO,inactive,–
NC(=O)c1c(Cl)cccc1Cl,–,0.168 µM (active)
Nc1ccc(O)c(N)c1,inactive,–
COc1ccc(N)c(C)c1,–,43.5 µM (active)
CC(O)COCC(C)O (configuration not stated),inactive,–
C=COCC1CCC(COC=C)CC1 (configuration not stated),inactive,–
CC(=O)CCC(=O)O,inactive,–
NC(=O)c1cnccn1,inactive,–
CC=CC(=O)C1=C(C)C=CCC1(C)C,inactive,–
CCCCCCCCCCOC(=O)c1ccccc1C(=O)OCCCCCCCC,inactive,–
CCNC(=S)NCC,inactive,–

Compound,outcome,AC50
CC1=CCC(C(C)(C)O)CC1 (configuration not stated),inactive,–
CC(=O)OCC=C(C)CCC=C(C)CCC=C(C)C,inactive,–
CC(C)C(=O)OCC=Cc1ccccc1,inactive,–
C[N+](C)(C)CCO,inactive,–
c1ccc2scnc2c1,inactive,–
COc1cc(OC)c2ccc(=O)oc2c1,inactive,–
OCC(F)(OC(F)(F)C(F)(OC(F)(F)C(F)(F)C(F)(F)F)C(F)(F)F)C(F)(F)F (configuration not stated),inactive,–
C=C(C)C(=O)OCCC(F)(F)C(F)(F)C(F)(F)C(F)(F)C(F)(F)C(F)(F)C(F)(F)C(F)(F)F,inactive,–
CCC(C)C1CCCCC1=O (configuration not stated),inactive,–
CC(=O)CC(C)(C)C1CCCCC1,inactive,–
C=C(C)C(=O)OCCN(C)C,inactive,–
CCOC(=O)CCCCCCCCC(=O)OCC,inactive,–
CC1(C)[C@H](C=C(Cl)Cl)[C@H]1C(=O)OCc1cccc(Oc2ccccc2)c1,inactive,–
CCCCCC#CC(=O)OC,inactive,–
CC1=CCC(=C(C)C)CC1,inactive,–
CCCCCCCCCO,inactive,–
CCCCCCC(O)CCOC(C)=O (configuration not stated),inactive,–
CCc1cccc(O)c1,inactive,–
